Measurements from PubChem BioAssay (NCI).
This is part of a sample that, as a whole, favours compounds with a hit. Of some 83,000 tested, about 20% had one in any assay.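 96-well plates, one dose, 48 hours. Percent growth reported; active if below 10.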 Values without a mark were called inactive. Active and inactive are the calls of the source.

Columns and labels:
Assay in all cases: NCI-60 one-dose screen, 48 h (100 = growth as untreated, 0 = no growth, -100 = all killed)
Settings in all cases: 10 µM unless noted
T-47D breast = test system: T-47D breast
BT-549 breast = test system: BT-549 breast
MDA-MB-435 melanoma = test system: MDA-MB-435 melanoma
SW-620 colon = test system: SW-620 colon
MCF7 breast = test system: MCF7 breast
HCT-116 colon = test system: HCT-116 colon
HCC-2998 colon = test system: HCC-2998 colon
KM12 colon = test system: KM12 colon

| Structure (SMILES) | growth (T-47D breast) | growth (BT-549 breast) | growth (MDA-MB-435 melanoma) | growth (SW-620 colon) | growth (MCF7 breast) | growth (HCT-116 colon) | growth (HCC-2998 colon) | growth (KM12 colon) |
| --- | --- | --- | --- | --- | --- | --- | --- | --- |
| O=C(NNc1nc2cc(F)c(F)cc2n2cccc12)c1cnccn1 | 13.6% | 43.7% | 37.1% | 27.4% | 14% | 17.5% | 40.9% | 22.3% |
| C#Cc1nc(C(C)=O)cs1 | 101% | 98.5% | 104% | 107% | 90.8% | 95% | 114% | 94.7% |
| Cn1ccnc1C(=O)/C=C/c1ccc(CNC(=O)c2ccc(F)cc2)cc1 | 33.4% | 43.2% | 44.1% | 9.37% (active) | 11.6% | 13.2% | 35.9% | 22.1% |
| CN(Cc1ccccc1)S(=O)(=O)/N=C1\NC(=O)NC1=C(Cl)Cl | 56.8% | 94.6% | 79.6% | -49.5% (active) | 12.6% | 21.3% | 71.8% | 4.88% (active) |
| CCCCCc1ccc(S(=O)(=O)Nc2cccc(-c3csc(NC(=O)CNCCN(C)C)n3)c2)cc1 | 68.3% | 104% | 90.1% | 87.3% | 41.3% | 55.4% | 16.2% | 90.2% |
| CS(=O)(=O)c1ncc(-c2ccccc2)cn1 | 94.4% | 93.4% | 95.2% | 113% | 91.9% | 96.9% | 104% | 100% |
| O=C1[C@H]2Cc3c([nH]c4ccccc34)[C@@H](c3ccc(Br)cc3)N2C(=O)CN1C1CCN(CC2CCCCC2)CC1 | 44.7% | -3.47% (active) | -88% (active) | -83.4% (active) | -99.1% (active) | -93.2% (active) | -98.8% (active) | -90.1% (active) |
| NC(N)=Nc1ccc(Nc2cccc(Nc3ccc(Cl)c(C(F)(F)F)c3)c2)cn1 | 23.8% | 67.8% | 30.4% | 5.81% (active) | 2.25% (active) | 16.1% | 9.32% (active) | -38.3% (active) |
| CCCn1cnc2c(c1=N)C(c1ccc(OC)cc1)c1sc3c(C)cccc3c1O2 (configuration not stated) | 40.6% | 12.2% | -33.4% (active) | 25.7% | 20.4% | 6.27% (active) | 15% | 11.7% |
| N#Cc1cccc(NC(=O)c2cc(-c3ccc(F)cc3F)ccc2O)c1 | 7.54% (active) | -0.215% (active) | 2.73% (active) | 13.4% | 2.47% (active) | 5.45% (active) | 22.7% | 2.94% (active) |
| C#CCC#CCN1CCC[C@H]1C(=O)NCC(=O)OC | 94.8% | -91.5% (active) | 105% | 113% | 99.4% | 104% | 106% | 103% |
| COc1cc2c(cc1OC)C(Sc1ccc(C)cc1)c1c(nc(N)c(C#N)c1N)O2 (configuration not stated) | -28.9% (active) | 35% | -31.3% (active) | -36.6% (active) | -66.9% (active) | -69.6% (active) | -85.2% (active) | -52.5% (active) |
| O=C1[C@H]2Cc3c([nH]c4ccccc34)[C@@H](c3c(Cl)cccc3Cl)N2C(=O)CN1C1CCN(CC2CCCCC2)CC1 | 94% | 96.5% | 101% | 65.8% | 51.9% | 35.5% | 85.3% | 92% |
| NC(N)=Nc1ccc(Oc2cccc(NC(N)=Nc3ccc(Cl)c(C(F)(F)F)c3)c2)cc1 | 57.9% | 43.8% | 62.9% | 57% | 42% | 44.9% | 66.2% | 26.2% |
